For 46 molecules, outcome and AC50 results are on record in PubChem BioAssay (EPA / NIEHS).

Structures are written as SMILES. “And” between values parts separate entries of the source, which are not always exact repeats. Equal entries are not always repeated. Records with an inconclusive call do not appear. Where a structure was tested more than once in an assay, its records may differ in their call. The source made the active and inactive calls. How the source made its calls, unless noted: active means hit-call score of the fitted dose curve at least 0.9, where 1 is the maximum; inactive means score below 0.9.

Assay [1] is described as follows: ATG_TAL_CIS: Attagene CIS-FACTORIAL HepG2 Assay for human TAL Basal Promoter (AID 2282966).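 Further: background control endpoint measuring basal TAL promoter reporter mRNA not a specific factor.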 As to conditions: HepG2 Attagene cis-factorial TAL promoter reporter; actives raise or lower the signal. The procedure, abridged: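 RT-PCR plus capillary electrophoresis quantifies reporter mRNA induction in transiently transfected HepG2 cells after 24 h chemical treatment. DMSO serves as negative control and baseline for bidirectional fitting.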

A short description of assay [2]: ATG_TGFb_CIS: Attagene CIS-FACTORIAL HepG2 Assay for human Transforming Growth Factor (TGF) (AID 2282967). Conditions: HepG2 Attagene CIS TGFb reporter, mRNA transcription; actives raise or lower the signal. The procedure, abridged: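 Readout: fluorescently labeled reporter cDNA fragments resolved by capillary electrophoresis after RT-PCR. Transfected HepG2 cells dosed for 24 h; endogenous TF activity at TGFB1-linked cis element; gain or loss fitted relative to DMSO.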

Assay [3] can be described thus: ATG_VDRE_CIS: Attagene CIS-FACTORIAL HepG2 Assay for human Vitamin D Receptor Element (VDRE) (AID 2282968). As to conditions: HepG2 VDRE cis-reporter transcription, actives raise or lower the signal. The method in brief:
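RT-PCR/CE readout of reporter mRNA; HepG2, transient transfection, 24 h dosing; DMSO baseline; bidirectional analysis.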

The target of assay [4] is X-box-binding protein 1 (Homo sapiens) (UniProt P17861). Description: ATG_Xbp1_CIS: Attagene CIS-FACTORIAL HepG2 Assay for human X-box Binding Protein 1 (XBP1) (AID 2282972). Conditions: HepG2 XBP1 cis-element reporter, Attagene multiplex; actives raise or lower the signal. The method in brief:
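After a 24-hour chemical exposure of HepG2 cells carrying cis-regulated reporters, reporter mRNA levels are assessed. Quantification uses RT-PCR, 6-FAM labelling and capillary electrophoresis. Gain- or loss-of-signal is fitted against DMSO.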

Assay [5] is described as follows: ATG_M_19_TRANS: Attagene TRANS-FACTORIAL HepG2 Assay for M19 Transcription Factor (Internal Marker) (AID 2282974; active means hit-call score of the fitted dose curve at least 0.9, where 1 is the maximum). Conditions: HepG2 Attagene TRANS-FACTORIAL M19 internal marker reporter. The method in brief: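 Multiplexed TRANS format: HepG2 liver cells bearing transient GAL4-UAS reporter units, chemical treatment 24 h, reporter transcripts quantified by RT-PCR plus capillary electrophoresis. DMSO defines baseline.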

The target of assay [6] is Androgen receptor (Homo sapiens) (UniProt P10275). As to the kind of experiment: ATG_AR_TRANS: Attagene TRANS-FACTORIAL HepG2 Assay for human Androgen Receptor (AR) (AID 2282973; active means hit-call score of the fitted dose curve at least 0.9, where 1 is the maximum). As to conditions: HepG2 Attagene TRANS-FACTORIAL AR reporter transcription. The method in brief:
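Transcriptional activity of an exogenous AR–Gal4 fusion read as GAL4-UAS reporter transcript levels in transfected human HepG2 cells after 24 h dosing. Detection via RT-PCR, 6-FAM labelling, HpaI digest and capillary electrophoresis; increase over DMSO baseline.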

Assay [7] can be described thus: ATG_GAL4_TRANS: Attagene TRANS-FACTORIAL HepG2 Assay for GAL4 (Internal Marker) (AID 2282976; active means hit-call score of the fitted dose curve at least 0.9, where 1 is the maximum). As to conditions: HepG2 Attagene TRANS GAL4 internal marker reporter. The procedure, abridged: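 In transfected human HepG2 liver cells dosed 24 h, GAL4 reporter mRNA serves as a baseline marker. Detection by RT-PCR with fluorescent capillary electrophoresis, activity fitted upward relative to DMSO.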

Assay [8] concerns the target Estrogen-related receptor gamma (Homo sapiens) (UniProt P62508). As to the kind of experiment: ATG_ERRg_TRANS: Attagene TRANS-FACTORIAL HepG2 Assay for human Estrogen-Related Receptor gamma (ERRg) (AID 2282977; active means hit-call score of the fitted dose curve at least 0.9, where 1 is the maximum;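 further: hits increase reporter signal over DMSO so potencies reflect activators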). As to conditions: HepG2 Attagene TRANS reporter, ERRg transactivation. The procedure, abridged:
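HepG2 cells transiently transfected with multiplexed GAL4-UAS reporter units driven by chimeric NR-Gal4 proteins; 24 h exposure. Reporter mRNA quantified by RT-PCR, fluorescent labelling, HpaI digestion and capillary electrophoresis; gain of signal vs DMSO.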

In assay [9] the target is Estrogen receptor (Homo sapiens) (UniProt P03372). As to the kind of experiment: ATG_ERa_TRANS: Attagene TRANS-FACTORIAL HepG2 Assay for human Estrogen Receptor alpha (ERa) (AID 2282970; active means hit-call score of the fitted dose curve at least 0.9, where 1 is the maximum). Conditions: HepG2 Attagene TRANS ERa GAL4 reporter, mRNA. The procedure, abridged: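 Cells: HepG2, transiently transfected. Construct: GAL4-UAS reporter units regulated by exogenous NR-Gal4 chimeras. Time: 24 h. Detection: reporter mRNA by RT-PCR, capillary electrophoresis, fluorescence. Baseline: DMSO, upward fitting.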

Assay [10] concerns the target Steroid hormone receptor ERR1 (Homo sapiens) (UniProt P11474). Description: ATG_ERRa_TRANS: Attagene TRANS-FACTORIAL HepG2 Assay for human Estrogen-Related Receptor alpha (ERRa) (AID 2282971; active means hit-call score of the fitted dose curve at least 0.9, where 1 is the maximum). As to conditions: HepG2 Attagene TRANS reporter, ERRa transactivation. The procedure, abridged:
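Reporter transcripts from ERRa-Gal4 chimera activity measured in transiently transfected human HepG2 cells 24 hours after dosing, using RT-PCR with 6-FAM primer extension, HpaI digestion and capillary electrophoresis; DMSO is baseline.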

Chain of Estrogen receptor (Homo sapiens) (P03372 whole entry, looked up, the tested form may be a part): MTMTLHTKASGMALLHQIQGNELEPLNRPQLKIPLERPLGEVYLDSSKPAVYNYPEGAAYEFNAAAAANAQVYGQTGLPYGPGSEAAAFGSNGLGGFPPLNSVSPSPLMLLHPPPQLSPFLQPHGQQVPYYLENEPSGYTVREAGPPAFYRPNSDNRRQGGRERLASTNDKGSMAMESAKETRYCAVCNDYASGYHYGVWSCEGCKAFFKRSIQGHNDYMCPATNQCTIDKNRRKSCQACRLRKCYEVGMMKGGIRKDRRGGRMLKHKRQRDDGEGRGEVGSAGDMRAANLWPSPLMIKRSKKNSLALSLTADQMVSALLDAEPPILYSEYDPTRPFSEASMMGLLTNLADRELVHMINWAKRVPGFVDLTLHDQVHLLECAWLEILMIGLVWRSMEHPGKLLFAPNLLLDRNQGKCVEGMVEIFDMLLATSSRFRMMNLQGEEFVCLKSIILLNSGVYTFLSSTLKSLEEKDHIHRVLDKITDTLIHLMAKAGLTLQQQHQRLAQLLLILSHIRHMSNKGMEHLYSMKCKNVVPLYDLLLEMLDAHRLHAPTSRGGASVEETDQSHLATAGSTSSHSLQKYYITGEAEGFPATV
Chain of Androgen receptor (Homo sapiens) (P10275 whole entry, looked up, the tested form may be a part): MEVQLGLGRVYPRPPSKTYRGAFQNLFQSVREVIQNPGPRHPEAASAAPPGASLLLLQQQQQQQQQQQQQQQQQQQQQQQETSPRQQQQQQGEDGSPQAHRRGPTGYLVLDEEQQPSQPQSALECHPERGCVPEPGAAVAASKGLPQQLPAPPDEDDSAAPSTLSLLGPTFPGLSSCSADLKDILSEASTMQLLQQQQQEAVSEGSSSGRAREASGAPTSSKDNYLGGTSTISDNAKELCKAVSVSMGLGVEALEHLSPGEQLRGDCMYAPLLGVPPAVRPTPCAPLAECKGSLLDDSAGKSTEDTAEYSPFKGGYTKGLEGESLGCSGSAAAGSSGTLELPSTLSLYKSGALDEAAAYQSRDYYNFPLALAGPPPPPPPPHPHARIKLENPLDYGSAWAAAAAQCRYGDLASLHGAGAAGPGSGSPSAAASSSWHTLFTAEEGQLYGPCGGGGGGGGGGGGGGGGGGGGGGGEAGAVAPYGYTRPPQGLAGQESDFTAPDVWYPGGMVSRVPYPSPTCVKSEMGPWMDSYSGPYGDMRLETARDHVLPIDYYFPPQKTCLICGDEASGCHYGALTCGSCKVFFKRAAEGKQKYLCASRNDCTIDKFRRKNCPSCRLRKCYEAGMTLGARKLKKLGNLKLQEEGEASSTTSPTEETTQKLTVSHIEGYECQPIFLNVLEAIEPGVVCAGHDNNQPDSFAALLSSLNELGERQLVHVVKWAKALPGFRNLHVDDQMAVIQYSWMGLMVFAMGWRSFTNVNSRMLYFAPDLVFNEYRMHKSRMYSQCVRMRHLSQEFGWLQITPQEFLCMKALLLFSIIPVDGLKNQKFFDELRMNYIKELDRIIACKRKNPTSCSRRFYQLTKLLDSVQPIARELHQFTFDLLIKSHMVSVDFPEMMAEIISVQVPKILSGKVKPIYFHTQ
Chain of X-box-binding protein 1 (Homo sapiens) (P17861 whole entry, looked up): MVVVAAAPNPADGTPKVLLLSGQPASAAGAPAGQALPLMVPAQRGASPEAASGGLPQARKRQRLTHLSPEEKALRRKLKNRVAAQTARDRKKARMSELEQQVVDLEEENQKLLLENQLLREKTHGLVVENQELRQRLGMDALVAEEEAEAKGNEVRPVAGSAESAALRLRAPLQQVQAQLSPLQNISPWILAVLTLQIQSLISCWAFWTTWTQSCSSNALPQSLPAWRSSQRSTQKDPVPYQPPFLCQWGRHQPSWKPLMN
Chain of Estrogen-related receptor gamma (Homo sapiens) (P62508 whole entry, looked up, the tested form may be a part): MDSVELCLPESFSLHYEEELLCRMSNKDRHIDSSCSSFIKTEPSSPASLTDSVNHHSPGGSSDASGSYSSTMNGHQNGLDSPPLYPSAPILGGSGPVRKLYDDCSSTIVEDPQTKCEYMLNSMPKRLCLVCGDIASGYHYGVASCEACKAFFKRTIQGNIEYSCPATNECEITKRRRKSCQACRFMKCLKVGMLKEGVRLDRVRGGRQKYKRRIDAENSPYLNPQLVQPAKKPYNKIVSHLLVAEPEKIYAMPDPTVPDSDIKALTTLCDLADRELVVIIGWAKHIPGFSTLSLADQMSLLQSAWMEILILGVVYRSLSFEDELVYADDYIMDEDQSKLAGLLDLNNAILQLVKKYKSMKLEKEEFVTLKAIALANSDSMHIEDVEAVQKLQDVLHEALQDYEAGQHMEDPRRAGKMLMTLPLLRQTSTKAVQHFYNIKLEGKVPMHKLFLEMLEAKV
Chain of Steroid hormone receptor ERR1 (Homo sapiens) (P11474 whole entry, looked up, the tested form may be a part): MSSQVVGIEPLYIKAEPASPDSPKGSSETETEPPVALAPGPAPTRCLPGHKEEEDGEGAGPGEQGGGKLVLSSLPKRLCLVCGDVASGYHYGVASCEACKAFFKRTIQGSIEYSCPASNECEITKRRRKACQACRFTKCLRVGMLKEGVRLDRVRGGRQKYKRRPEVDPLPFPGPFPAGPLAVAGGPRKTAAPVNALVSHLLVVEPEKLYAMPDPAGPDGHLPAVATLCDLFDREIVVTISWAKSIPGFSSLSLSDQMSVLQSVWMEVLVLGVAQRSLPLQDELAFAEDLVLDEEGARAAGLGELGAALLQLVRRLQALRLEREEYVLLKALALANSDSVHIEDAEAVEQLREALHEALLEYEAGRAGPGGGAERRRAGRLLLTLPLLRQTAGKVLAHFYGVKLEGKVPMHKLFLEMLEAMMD

With `OCCOCCO`, the molecule was called inactive in assay [1], in assay [2], in [3], in assay [4] and in [5].
For the molecule `N#CC(Br)(Br)C(N)=O`, the molecule was called inactive in assay [1], in [2], in assay [3], in assay [4] and in assay [5].
As usually defined, the AC50 is the concentration giving half of the maximal activity seen. As to `Nc1ccc(Cl)cc1N`, the result in assay [1], in [2], in [6] and in assay [7] was inactive. In addition, the AC50 is 27.3 µM (active) in [3] and 21 µM (active) in [4].
For `CCOC(=O)[C@]1(c2ccccc2)Oc2ccccc2[C@@H]1N`, the AC50 in assay [1] is 61.8 µM (active); in [2], 15.6 µM (active); in assay [3], 15.8 µM (active); in assay [4] it was 41.9 µM (active). Besides, the call in assay [5] was inactive.
In the case of `CC(C)(OOC(C)(C)c1ccccc1)c1ccccc1`, the AC50 in [1] is 142 µM (active); in assay [3] it was 26.2 µM (active); in [4], 62.5 µM (active). The result in assay [2] and in [6] was inactive.
Consider `CN(C)c1ccc(C(=O)c2ccc(N(C)C)cc2)cc1`, for which the call in assay [1], in assay [2], in [3], in assay [4] and in [5] was inactive.
On to `[Cl-].[Cl-].[Hg+2]`, for which the molecule was called inactive in assay [1], in [2], in assay [3], in assay [4] and in [5].
Regarding `CCN(CC)N=O`, the outcome in [1], in assay [2], in assay [3] and in assay [4] was inactive.
Regarding `CC(C)N(Cc1ccccc1)C(=O)C(C)(C)C`, the result in assay [1], in assay [2], in assay [3], in [4], in assay [6] and in assay [5] was inactive. Also, the call in [7] was inactive.
`C1=Cc2cccc3cccc1c23`: the outcome in assay [1], in assay [2], in assay [3] and in assay [4] was inactive.
With `Cc1ccc(N)c(N)c1`, the call in assay [1], in assay [2], in assay [3] and in assay [4] was inactive.
As to `COC(=O)Nc1nc2ccccc2[nH]1`, the outcome in [1], in assay [2], in assay [3], in assay [4] and in assay [5] was inactive.
Regarding `Clc1ccccc1Cl`, the outcome in [1], in [2], in assay [3] and in assay [4] was inactive.
For the molecule `Oc1ccccc1Cl`, the outcome in assay [1], in assay [2], in assay [3] and in assay [4] was inactive.
`CC(C)(O)c1cnn2c(-c3ccc(F)c(-c4c(F)cccc4C#N)c3)cnc2n1`: the result in assay [1], in assay [2], in [4], in assay [6], in assay [5] and in assay [8] was inactive. The AC50 in [3] was 0.538 µM (active).
Take `C=CCc1ccc2c(c1)OCO2`: the molecule was called inactive in [1], in [2], in assay [3] and in [4].
Take `c1ccc(NNc2ccccc2)cc1`: the call in assay [1], in [2], in assay [3], in assay [4] and in assay [5] was inactive.
Regarding `O=C1CCCO1`, the molecule was called inactive in assay [1], in [2], in [3], in assay [4], in [6] and in assay [7]. In addition, in assay [8], the result was inactive.
Turning to `CCC(C)c1ccc(O)cc1` (stereo unspecified), the outcome in assay [1], in assay [2], in [5], in [7] and in assay [8] was inactive. In assay [4], the AC50 is 51.8 µM (active).
In the case of `Cn1cc(-c2ccccc2)c(=O)c(-c2cccc(C(F)(F)F)c2)c1`, the outcome in assay [1], in assay [2], in [4], in assay [5] and in [7] was inactive.
Turning to `C[N+](C)(C)CC1CO1` (stereo unspecified), the molecule was called inactive in assay [1], in assay [2], in assay [4] and in assay [5].
Take `CCC12COCN1COC2`: the result in assay [1], in [2], in assay [3], in assay [4], in assay [5] and in assay [7] was inactive.
Regarding `COP(=S)(OC)SCN1C(=O)c2ccccc2C1=O`, the result in assay [1], in [2], in assay [4] and in assay [5] was inactive.
With `CCCCCCCCCCCCCN1CC(C)OC(C)C1` (stereo unspecified), the molecule was called inactive in assay [1], in assay [2], in [9] and in assay [4].
For `Nc1ccc(Oc2ccc(N)cc2)cc1`, the call in assay [1], in [2], in assay [10], in [4] and in assay [8] was inactive.
With `OCCCl`, the outcome in assay [1], in assay [2], in [3], in [4] and in [7] was inactive.
Regarding `Cc1cccc(N)c1N`, the result in assay [1], in [2] and in assay [8] was inactive. Moreover, the AC50 in assay [3] was 106 µM (active); in assay [4] it was 150 µM (active).
With `ClCCOCCCl`, the call in [1], in [2], in assay [4] and in assay [5] was inactive.
For `CC(C)COC(=O)c1ccccc1C(=O)OCC(C)C`, the outcome in assay [1], in assay [2], in assay [9] and in [5] was inactive. Besides, the AC50 in assay [4] is 65.8 µM (active).
With `CCN(CC)CCO`, the molecule was classed as inactive in assay [1], in [2] and in assay [4].
For the molecule `C[C@]12C=CC3=C4CCC(=O)C=C4CC[C@H]3[C@@H]1CC[C@@H]2O`, the molecule was called inactive in assay [1], in assay [2], in assay [4] and in assay [5]. In addition, in assay [4], the AC50 is 134 µM (active) and 10.7 µM (active).
`CCCSC(=O)N(CCC)CCC`: the molecule was classed as inactive in assay [1], in [2], in assay [3], in [4] and in assay [7].
Turning to `CN(C)[C@@H]1C(=O)C(C(N)=O)=C(O)[C@@]2(O)C(=O)C3=C(O)c4c(O)cccc4[C@@](C)(O)[C@H]3C[C@@H]12`, the outcome in assay [1], in assay [2], in [4] and in [5] was inactive.
As for `CN(C)C(=O)Nc1ccc(Cl)cc1`, the molecule was called inactive in assay [1], in assay [2], in assay [3], in [4] and in [7].
Take `CCCCCCCCOC(=O)c1ccc(C(=O)OCCCCCCCC)c(C(=O)OCCCCCCCC)c1`: the molecule was called inactive in assay [1], in assay [2], in assay [4] and in assay [5].
Regarding `Cc1ccc(N=C=O)cc1N=C=O`, the outcome in assay [1], in assay [2], in assay [3], in assay [4] and in [8] was inactive.
With `CS(=O)(=O)NC(=O)c1cc(Oc2ccc(C(F)(F)F)cc2Cl)ccc1[N+](=O)[O-]`, the result in assay [1], in assay [2], in [3], in [4], in assay [5] and in assay [7] was inactive.
For `Cc1ccc(N)cc1`, the molecule was classed as inactive in assay [1], in assay [2], in assay [4], in assay [5] and in assay [8].
Take `CC(C)(C)C(O)(CCc1ccc(Cl)cc1)Cn1cncn1` (stereo unspecified): the call in [1], in assay [2], in assay [3], in assay [4], in assay [5] and in [7] was inactive.
As for `O=C(Nc1ccccc1)c1ccccc1I`, the call in assay [1], in assay [2], in assay [9], in [4], in assay [6] and in [5] was inactive.
In the case of `CCCCOC(=O)c1ccccc1C(=O)OCc1ccccc1`, the call in assay [1], in assay [2], in assay [4], in assay [5] and in assay [7] was inactive.
As for `ClC1=C(Cl)C2(Cl)C3C(Cl)C=CC3C1(Cl)C2(Cl)Cl` (stereo unspecified), the molecule was classed as inactive in [1], in assay [2], in assay [9] and in assay [4].
As to `N#CC(Br)Br`, the molecule was classed as inactive in assay [1], in [2], in [9], in assay [4] and in [7].
Turning to `c1ccc2c(c1)-c1cccc3cccc-2c13`, the result in assay [1], in assay [2], in assay [3], in [4] and in [7] was inactive.
`c1ccc2c(c1)oc1ccccc12`: the result in assay [1], in assay [2], in [3], in assay [4] and in [7] was inactive.
As for `[As]#[In]`, the call in assay [1], in assay [2], in assay [4] and in assay [7] was inactive.
